Assay results reported in PubChem BioAssay (NCI).
This is part of a sample that, as a whole, favours compounds with a hit. Of some 79,000 tested, about 15% had one in any assay. Calls of active or inactive are those of the source. Rule as the data show it: active = growth inhibition above about 70%; inactive = the rest.

What was measured:
[1] = NCI Yeast Anticancer Drug Screen. Data for the rad50 strain (AID 155);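 also: 0% = growth of vehicle-only cultures of the same strain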; conditions: S. cerevisiae rad50 strain growth inhibition, hits give high values
Summary of the method: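 Yeast carrying a defined DNA repair defect were exposed to test compounds, and growth was compared with vehicle-treated controls to give percent inhibition.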

[2] = NCI Yeast Anticancer Drug Screen. Data for the mec2-1 strain (AID 157); conditions: S. cerevisiae mec2-1 strain, hits give high values
Summary of the method: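 Compounds were applied to mec2-1 yeast cells. Their growth was then compared with that of vehicle-treated cultures to give growth inhibition.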

[3] = NCI Yeast Anticancer Drug Screen. Data for the sgs1 mgt1 strain (AID 161);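 also: 0% = growth of cultures given vehicle only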; conditions: S. cerevisiae sgs1 mgt1 strain, hits give high values
Summary of the method: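 Compounds are added to genetically altered yeast, and growth is compared with cultures given vehicle alone to give percent inhibition.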

[4] = NCI Yeast Anticancer Drug Screen. Data for the cln2 rad14 strain (AID 165);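 also: 0% = growth equal to vehicle treated cultures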; conditions: S. cerevisiae cln2 rad14 strain, hits give high values
Summary of the method: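 Strain: cln2 rad14 yeast, altered in cell cycle control and DNA damage repair. Read-out: growth inhibition vs vehicle.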

[5] = NCI Yeast Anticancer Drug Screen. Data for the bub3 strain (AID 167); conditions: S. cerevisiae bub3 mutant strain, hits give high values
Summary of the method: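 Compounds were applied to a genetically altered yeast strain carrying a cell-cycle control defect. Growth inhibition was scored against vehicle-treated controls.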

[6] = NCI Yeast Anticancer Drug Screen. Data for the mlh1 rad18 strain (AID 175); conditions: S. cerevisiae mlh1 rad18 strain growth inhibition, hits give high values
Summary of the method: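 A repair-deficient yeast strain is exposed to test compound, and growth is scored relative to vehicle-treated controls.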

[7] = at 5.0 µM (retest, dose inferred, filed as 0.5)
[8] = at 50.0 µM (retest, dose inferred, filed as 5.0)

Measured: growth inhibition

C/C(CC(O)(C(F)(F)F)C(F)(F)F)=N/Nc1ccc([N+](=O)[O-])cc1[N+](=O)[O-]
inactive: [1]; [7] 16% | [2]; [7] -11% | [3]; [7] -2% | [4]; [7] 13% | [5]; [7] -10% | [6]; [7] 12%
active: [1]; [8] 99% | [1]; at 50.0 µM 99.2% | [2]; [8] 99% | [2]; at 50.0 µM 99.5% | [3]; [8] 99% | [3]; at 50.0 µM 99.5% | [4]; [8] 99% | [4]; at 50.0 µM 99.3% | [5]; [8] 100% | [5]; at 50.0 µM 99.5% | [6]; [8] 99% | [6]; at 50.0 µM 99.3%

O=c1oc2ccccc2c(O)c1C1=N/C(=N/N=C/c2ccc(Cl)cc2)SC1
active: [1]; [8] 97% | [2]; [8] 98% | [3]; [8] 97% | [4]; [8] 95% | [5]; [8] 97% | [5]; at 50.0 µM 98.5% | [6]; [8] 97%
inactive: [1]; [7] -6% | [1]; at 50.0 µM 64.2% | [2]; [7] -3% | [2]; at 50.0 µM 30.7% | [3]; [7] -3% | [3]; at 50.0 µM 4.05% | [4]; [7] 0% | [4]; at 50.0 µM 50.2% | [5]; [7] -1% | [6]; [7] 1% | [6]; at 50.0 µM 47.2%

NC(=S)NNC(=O)c1cccnc1
active: [1]; [8] 78% | [4]; [8] 75% | [5]; [8] 82%
inactive: [1]; [7] 4% | [1]; at 50.0 µM -5.1% | [2]; [7] 1% | [2]; [8] 39% | [2]; at 50.0 µM -5.95% | [3]; [7] 2% | [3]; [8] 46% | [3]; at 50.0 µM 45.6% | [4]; [7] 5% | [4]; at 50.0 µM -31.4% | [5]; [7] 2% | [5]; at 50.0 µM 0.15% | [6]; [7] -1% | [6]; [8] 68% | [6]; at 50.0 µM 50.8%

CCC(C(=O)CCN(C)C)(c1ccccc1)c1ccccc1
active: [1]; [8] 99% | [1]; at 50.0 µM 99.5% | [2]; [8] 99% | [2]; at 50.0 µM 99.6% | [3]; [7] 80% | [3]; [8] 99% | [3]; at 50.0 µM 99.3% | [4]; [8] 99% | [4]; at 50.0 µM 99.3% | [5]; [8] 99% | [5]; at 50.0 µM 99.8% | [6]; [7] 80% | [6]; [8] 99% | [6]; at 50.0 µM 99.5%
inactive: [1]; [7] 67% | [2]; [7] 49% | [4]; [7] 19% | [5]; [7] 59%

CN(C)CC1CCc2c(ccc3ccccc23)C1=O (configuration not stated)
active: [3]; [8] 76% | [3]; at 50.0 µM 71.1% | [5]; [8] 82% | [6]; [8] 78%
inactive: [1]; [7] 8% | [1]; [8] 68% | [1]; at 50.0 µM 69% | [2]; [7] -16% | [2]; [8] 28% | [2]; at 50.0 µM 66.8% | [3]; [7] 29% | [4]; [7] 12% | [4]; [8] 46% | [4]; at 50.0 µM 39.7% | [5]; [7] 19% | [5]; at 50.0 µM 58.8% | [6]; [7] 40% | [6]; at 50.0 µM 53.8%

CN(C)c1ccc(/C=C(/C#N)c2ccc(Cl)cc2)cc1
inactive: [1]; [7] -16% | [1]; [8] -18% | [1]; at 50.0 µM 3.45% | [2]; [7] 0% | [2]; [8] 8% | [2]; at 50.0 µM 13.2% | [3]; [7] 3% | [3]; [8] 15% | [3]; at 50.0 µM -10.3% | [4]; [7] 27% | [4]; [8] -6% | [4]; at 50.0 µM 64.4% | [5]; [7] 6% | [5]; [8] -25% | [5]; at 50.0 µM 7% | [6]; [7] -17% | [6]; [8] -18% | [6]; at 50.0 µM 5.5%

CCCCCCCCCCCCNC(=O)C[n+]1cccc(C(=O)N(C)C)c1
active: [3]; at 50.0 µM 91.4%
inactive: [1]; [7] -5% | [1]; [8] 33% | [1]; at 50.0 µM 68.3% | [2]; [7] -24% | [2]; [8] -13% | [2]; at 50.0 µM 58% | [3]; [7] -17% | [3]; [8] 46% | [4]; [7] -15% | [4]; [8] 13% | [4]; at 50.0 µM 24.6% | [5]; [7] -9% | [5]; [8] 21% | [5]; at 50.0 µM 3.35% | [6]; [7] 7% | [6]; [8] 44% | [6]; at 50.0 µM 53.4%

COc1cccc2c1[n+]([O-])c1cccc(O)c1[n+]2[O-]
active: [1]; [7] 98% | [1]; [8] 99% | [1]; at 50.0 µM 91.4% | [2]; [7] 99% | [2]; [8] 100% | [2]; at 50.0 µM 90.4% | [3]; [7] 100% | [3]; [8] 100% | [3]; at 50.0 µM 87.5% | [4]; [7] 93% | [4]; [8] 99% | [4]; at 50.0 µM 88.4% | [5]; [7] 99% | [5]; [8] 100% | [5]; at 50.0 µM 84.2% | [6]; [7] 97% | [6]; [8] 99% | [6]; at 50.0 µM 91.7%

CN(NC(=O)c1cccs1)C1=NCCCN1
inactive: [1]; [7] 43% | [1]; at 50.0 µM -18.2% | [2]; [7] 8% | [2]; [8] 21% | [2]; at 50.0 µM -4.9% | [3]; [7] 65% | [3]; at 50.0 µM -16.9% | [4]; [7] 6% | [4]; [8] 33% | [4]; at 50.0 µM 10.3% | [5]; [7] 18% | [5]; [8] 22% | [5]; at 50.0 µM 4.8% | [6]; [7] 23% | [6]; [8] 55% | [6]; at 50.0 µM -20.7%
active: [1]; [8] 83% | [3]; [8] 76%
